Drawing on ChEMBL document CHEMBL3988442, “University of Dundee, Small-Polar-MMV Screening Library” (2021), this text covers Percent Effect for eleven compounds.

For some of these results: Entries with a potency or affinity are not part of this list.

Design in all cases: scale not given: direction of the effect not stated beside the values
Assay [1] concerns the target Protein translocase subunit SecA (Escherichia coli (strain K12)) (UniProt P10408). The assay is described as follows: Assay to Identify E. coli SecA ATPase Inhibitors. The settings on record: 30 µM. The assay is classed as functional.
Assay [2] concerns the target T1, Ubiquitin-activating enzyme e1, putative (Leishmania donovani (strain BPK282A1)) (UniProt E9BSI1).
T1 sequence (whole entry): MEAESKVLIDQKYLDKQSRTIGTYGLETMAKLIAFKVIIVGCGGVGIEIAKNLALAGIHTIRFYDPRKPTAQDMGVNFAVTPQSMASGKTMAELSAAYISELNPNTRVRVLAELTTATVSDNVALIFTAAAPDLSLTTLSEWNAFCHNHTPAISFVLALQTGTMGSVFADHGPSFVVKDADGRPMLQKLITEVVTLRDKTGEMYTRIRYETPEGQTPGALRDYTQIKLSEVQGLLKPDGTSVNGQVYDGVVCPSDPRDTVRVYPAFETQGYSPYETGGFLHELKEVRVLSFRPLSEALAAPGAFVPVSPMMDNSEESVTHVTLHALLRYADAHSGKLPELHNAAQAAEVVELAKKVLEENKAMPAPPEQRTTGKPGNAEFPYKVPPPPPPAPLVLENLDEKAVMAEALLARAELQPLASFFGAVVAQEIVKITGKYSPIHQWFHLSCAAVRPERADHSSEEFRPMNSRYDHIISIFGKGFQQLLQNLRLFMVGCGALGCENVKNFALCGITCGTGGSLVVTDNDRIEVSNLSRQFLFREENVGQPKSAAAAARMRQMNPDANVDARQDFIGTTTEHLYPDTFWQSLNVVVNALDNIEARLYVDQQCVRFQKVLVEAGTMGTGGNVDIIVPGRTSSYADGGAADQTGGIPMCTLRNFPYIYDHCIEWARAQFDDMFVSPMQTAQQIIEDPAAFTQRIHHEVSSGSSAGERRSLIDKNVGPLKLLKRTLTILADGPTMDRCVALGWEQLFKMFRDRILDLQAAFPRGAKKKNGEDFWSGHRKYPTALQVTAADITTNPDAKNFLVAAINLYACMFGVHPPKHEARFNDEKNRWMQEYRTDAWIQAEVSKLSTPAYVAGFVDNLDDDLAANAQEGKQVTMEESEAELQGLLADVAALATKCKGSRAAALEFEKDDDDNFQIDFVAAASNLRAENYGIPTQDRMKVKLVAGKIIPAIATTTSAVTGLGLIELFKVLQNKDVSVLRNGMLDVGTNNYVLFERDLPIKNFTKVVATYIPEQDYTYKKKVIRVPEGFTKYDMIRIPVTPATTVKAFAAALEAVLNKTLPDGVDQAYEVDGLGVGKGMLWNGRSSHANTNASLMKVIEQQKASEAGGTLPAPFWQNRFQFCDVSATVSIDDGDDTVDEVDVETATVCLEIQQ
The assay is described as follows: Leishmania donovani Ubiquitin Activating Enzyme (LdE1). The assay is classed as functional. To be noted: 30 µM.

The target of assay [3] is AMP-activated protein kinase, AMPK (Homo sapiens) (UniProt P54646+O43741+P54619+Q9UGJ0+Q9Y478+Q13131+Q9UGI9). The assay is described as follows: AMP-dependent Kinase enzyme assay. An in vitro enzyme assay that detects ADP turnover that is directly proportional to AMPK activity. This uses naive AMPK that is activated during the assay with MK-8722. The assay is classed as functional. The settings on record: 30 µM.

Assay [4] concerns the target Sialic acid-binding Ig-like lectin 9 (Homo sapiens) (UniProt Q9Y336). The assay is described as follows: Hs-Siglec9 ALPHAscreen SOP 20170721. The settings on record: 10 µM. For orientation: In Alpha technology, singlet oxygen from a donor bead excites a nearby acceptor bead.
For the next assay, the system named is Trypanosoma cruzi. The assay is described as follows: Trypanosoma cruzi phosphomannomutase and mannose-1-phosphate guanylyltransferase assay. It is filed as functional. To be noted: 10 µM.
Assay [5] has as its target T2, Arginase-2, mitochondrial (Homo sapiens) (UniProt P78540).
T2 sequence (whole entry): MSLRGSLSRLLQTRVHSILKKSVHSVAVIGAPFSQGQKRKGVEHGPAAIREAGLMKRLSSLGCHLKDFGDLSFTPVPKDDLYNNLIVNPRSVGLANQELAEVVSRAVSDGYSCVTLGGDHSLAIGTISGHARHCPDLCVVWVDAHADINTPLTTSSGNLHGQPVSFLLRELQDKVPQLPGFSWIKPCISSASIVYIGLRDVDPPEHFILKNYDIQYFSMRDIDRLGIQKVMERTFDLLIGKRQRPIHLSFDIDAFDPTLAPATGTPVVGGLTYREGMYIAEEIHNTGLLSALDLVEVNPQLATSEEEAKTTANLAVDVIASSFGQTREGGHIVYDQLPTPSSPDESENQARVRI
The assay is described as follows: in vitro enzyme assay to detect the production of urea directly proportional to the activity of Arginase II. Also: in the data most compounds retested in dose-response had high values. The assay is classed as functional. To be noted: 33.3 µM.

Assay [6] addresses T3, Proteasome subunit beta (Trypanosoma cruzi) (UniProt O96673).
T3 sequence (whole entry): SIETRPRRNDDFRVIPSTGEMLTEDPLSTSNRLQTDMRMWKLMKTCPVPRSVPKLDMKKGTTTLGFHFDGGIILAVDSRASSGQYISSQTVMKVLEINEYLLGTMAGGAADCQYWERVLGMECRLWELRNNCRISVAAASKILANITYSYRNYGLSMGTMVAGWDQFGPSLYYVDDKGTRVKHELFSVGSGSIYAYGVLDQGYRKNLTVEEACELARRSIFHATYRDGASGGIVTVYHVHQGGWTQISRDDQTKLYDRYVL
The assay is described as follows: Trypanosoma cruzi proteasome chymotrypsin-like activity (TcProtChymo) assay. Also: in the data most compounds retested in dose-response had high values. It is filed as functional. To be noted: 9.37 µM.

For the next assay, the species on record is Homo sapiens. The assay is described as follows: To identify inhibition of the IFN signalling (Jak-Stat) pathway via expression of an eGFP reporter gene under the control of an IFN-stimulated response element (ISRE) containing MxA promoter. The settings on record: 30 µM. The assay is classed as functional.
Assay [7] concerns the target T4, Tyrosyl-tRNA synthetase, putative (Trypanosoma cruzi (strain CL Brener)) (UniProt Q4DSP6).
T4 sequence (whole entry): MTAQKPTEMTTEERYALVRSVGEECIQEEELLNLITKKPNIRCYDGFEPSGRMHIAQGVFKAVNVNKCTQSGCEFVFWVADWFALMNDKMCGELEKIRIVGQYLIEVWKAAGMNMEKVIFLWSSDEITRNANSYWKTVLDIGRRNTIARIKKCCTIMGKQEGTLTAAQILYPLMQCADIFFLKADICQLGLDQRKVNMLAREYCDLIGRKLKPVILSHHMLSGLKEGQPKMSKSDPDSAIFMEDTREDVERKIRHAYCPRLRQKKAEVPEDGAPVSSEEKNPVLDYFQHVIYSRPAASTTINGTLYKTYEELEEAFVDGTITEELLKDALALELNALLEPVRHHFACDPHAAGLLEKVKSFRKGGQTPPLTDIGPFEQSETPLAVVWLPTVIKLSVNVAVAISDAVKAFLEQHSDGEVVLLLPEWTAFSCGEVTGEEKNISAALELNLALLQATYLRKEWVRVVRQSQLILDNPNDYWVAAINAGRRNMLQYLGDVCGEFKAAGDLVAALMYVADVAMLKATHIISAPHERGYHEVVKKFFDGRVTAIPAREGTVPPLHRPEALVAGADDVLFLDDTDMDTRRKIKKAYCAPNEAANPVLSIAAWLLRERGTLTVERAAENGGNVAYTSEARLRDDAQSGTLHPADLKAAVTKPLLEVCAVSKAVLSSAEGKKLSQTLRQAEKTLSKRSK
The assay is described as follows: Trypanosoma cruzi tyrosyl tRNA synthetase (TcYRS) _High Tyrosine SOP. Also: in the data most compounds retested in dose-response had high values. The settings on record: 30 µM. It is filed as functional.

In assay [8] the target is T4, Tyrosyl-tRNA synthetase, putative (Trypanosoma cruzi (strain CL Brener)). The assay is described as follows: Trypanosoma cruzi tyrosyl tRNA synthetase (TcYRS) SOP. The assay is classed as functional. The settings on record: 30 µM.
Assay [9] deals with Chromo domain-containing protein 1 (Saccharomyces cerevisiae (strain ATCC 204508 / S288c) (Baker's yeast)) (UniProt P32657). The assay is described as follows: ScCHD-1 Enzyme Inhibition Assay. Also: in the data most compounds retested in dose-response had high values. The settings on record: 30 µM. The assay is classed as functional.
Chromo domain-containing protein 1 (Saccharomyces cerevisiae (strain ATCC 204508 / S288c) (Baker's yeast)), sequence (P32657 whole entry, the tested form may be a part): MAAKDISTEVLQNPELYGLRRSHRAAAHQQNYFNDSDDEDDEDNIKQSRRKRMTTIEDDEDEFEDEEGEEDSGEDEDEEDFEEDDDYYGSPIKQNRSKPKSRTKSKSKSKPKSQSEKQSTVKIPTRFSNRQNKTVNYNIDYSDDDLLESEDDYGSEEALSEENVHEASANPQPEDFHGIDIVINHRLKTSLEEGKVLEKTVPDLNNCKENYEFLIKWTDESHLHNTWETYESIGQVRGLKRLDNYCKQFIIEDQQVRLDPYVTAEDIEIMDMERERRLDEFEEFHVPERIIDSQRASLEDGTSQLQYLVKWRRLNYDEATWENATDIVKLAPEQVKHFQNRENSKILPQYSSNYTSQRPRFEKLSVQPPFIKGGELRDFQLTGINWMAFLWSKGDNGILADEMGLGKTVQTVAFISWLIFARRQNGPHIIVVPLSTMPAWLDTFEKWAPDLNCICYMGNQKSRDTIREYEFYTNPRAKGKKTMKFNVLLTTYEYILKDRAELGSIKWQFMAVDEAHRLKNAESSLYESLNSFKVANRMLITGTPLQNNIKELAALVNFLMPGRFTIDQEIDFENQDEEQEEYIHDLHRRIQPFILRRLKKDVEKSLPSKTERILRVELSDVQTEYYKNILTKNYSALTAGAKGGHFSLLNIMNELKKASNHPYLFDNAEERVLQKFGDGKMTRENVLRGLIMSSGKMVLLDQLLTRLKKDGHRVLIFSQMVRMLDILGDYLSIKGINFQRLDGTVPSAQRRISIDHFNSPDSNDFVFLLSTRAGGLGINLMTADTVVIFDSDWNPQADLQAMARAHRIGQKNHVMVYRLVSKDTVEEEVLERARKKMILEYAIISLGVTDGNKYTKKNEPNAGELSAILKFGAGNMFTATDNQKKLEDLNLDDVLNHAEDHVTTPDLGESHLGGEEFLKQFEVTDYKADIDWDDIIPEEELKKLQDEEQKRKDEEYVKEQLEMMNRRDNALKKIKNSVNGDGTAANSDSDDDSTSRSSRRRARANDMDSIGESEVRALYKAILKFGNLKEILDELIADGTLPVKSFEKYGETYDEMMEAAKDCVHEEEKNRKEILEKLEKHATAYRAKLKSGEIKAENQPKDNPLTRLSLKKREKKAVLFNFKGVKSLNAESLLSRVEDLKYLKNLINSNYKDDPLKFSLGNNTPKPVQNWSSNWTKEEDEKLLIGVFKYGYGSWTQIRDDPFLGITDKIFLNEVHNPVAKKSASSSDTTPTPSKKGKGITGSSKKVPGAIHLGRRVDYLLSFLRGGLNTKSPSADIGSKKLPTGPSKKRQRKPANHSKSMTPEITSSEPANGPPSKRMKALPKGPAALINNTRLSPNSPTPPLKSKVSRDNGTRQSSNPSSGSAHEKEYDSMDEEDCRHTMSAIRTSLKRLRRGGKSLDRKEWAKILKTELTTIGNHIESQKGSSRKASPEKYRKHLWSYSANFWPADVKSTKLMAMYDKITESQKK

Protein translocase subunit SecA (Escherichia coli (strain K12)), sequence (P10408 whole entry): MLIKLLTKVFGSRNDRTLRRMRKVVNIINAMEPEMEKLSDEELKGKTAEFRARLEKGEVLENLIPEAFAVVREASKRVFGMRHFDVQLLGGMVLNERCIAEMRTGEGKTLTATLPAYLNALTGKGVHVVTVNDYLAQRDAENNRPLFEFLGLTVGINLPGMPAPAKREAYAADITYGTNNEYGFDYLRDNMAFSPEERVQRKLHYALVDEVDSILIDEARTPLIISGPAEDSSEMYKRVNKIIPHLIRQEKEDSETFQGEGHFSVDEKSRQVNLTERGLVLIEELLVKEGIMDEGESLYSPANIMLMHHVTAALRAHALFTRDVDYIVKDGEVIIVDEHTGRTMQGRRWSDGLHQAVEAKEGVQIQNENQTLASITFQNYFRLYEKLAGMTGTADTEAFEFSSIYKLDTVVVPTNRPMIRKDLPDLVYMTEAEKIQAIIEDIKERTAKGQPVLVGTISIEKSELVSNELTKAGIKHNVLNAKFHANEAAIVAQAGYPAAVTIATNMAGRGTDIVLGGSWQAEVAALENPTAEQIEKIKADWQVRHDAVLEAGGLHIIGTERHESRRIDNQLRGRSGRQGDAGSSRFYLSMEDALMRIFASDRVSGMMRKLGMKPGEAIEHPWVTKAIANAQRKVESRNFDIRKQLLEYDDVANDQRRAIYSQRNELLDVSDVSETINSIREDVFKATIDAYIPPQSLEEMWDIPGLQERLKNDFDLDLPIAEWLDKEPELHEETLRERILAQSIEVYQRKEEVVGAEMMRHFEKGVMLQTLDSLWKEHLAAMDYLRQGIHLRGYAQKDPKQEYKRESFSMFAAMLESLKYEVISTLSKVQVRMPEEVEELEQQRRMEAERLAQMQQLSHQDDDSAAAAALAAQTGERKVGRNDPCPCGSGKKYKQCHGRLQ
Sialic acid-binding Ig-like lectin 9 (Homo sapiens), sequence (Q9Y336 whole entry): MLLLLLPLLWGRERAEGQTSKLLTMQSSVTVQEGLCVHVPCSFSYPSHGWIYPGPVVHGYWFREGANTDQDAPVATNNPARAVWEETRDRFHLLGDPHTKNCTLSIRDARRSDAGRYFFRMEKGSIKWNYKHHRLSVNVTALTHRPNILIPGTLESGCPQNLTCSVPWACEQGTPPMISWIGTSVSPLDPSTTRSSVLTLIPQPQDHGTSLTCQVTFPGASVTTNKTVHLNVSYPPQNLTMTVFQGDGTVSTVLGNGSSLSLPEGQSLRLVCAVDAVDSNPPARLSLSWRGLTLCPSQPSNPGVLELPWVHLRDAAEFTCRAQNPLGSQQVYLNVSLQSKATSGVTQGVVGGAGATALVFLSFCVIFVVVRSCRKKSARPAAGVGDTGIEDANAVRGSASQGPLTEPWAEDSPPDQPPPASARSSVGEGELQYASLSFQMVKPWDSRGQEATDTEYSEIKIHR

On to `N#Cc1ccc(S(=O)(=O)NC(=O)C2CC2)c(C(F)(F)F)c1`, for which the Percent Effect in assay [1] is -6.08%; in assay [2], 21.6%; in [3], -10.9%; in assay [4], 20.8%; with Trypanosoma cruzi, 4.81%; in [5], -6.41%. The Percent Effect was 6.49% in assay [6]; 7.08% in the assay filed under Homo sapiens; 6.4% in [7]; 23.5% in assay [8]; -7.62% in assay [9].
`Cn1ccnc1CN1CCN(CC(O)c2cccc(F)c2)CC1` (stereo unspecified): the Percent Effect in [1] is -1.52%; in assay [2] it was 18.2%; in [3], -1.07%; in [4] it was 4.38%; in the assay with Trypanosoma cruzi it was -0.49%; in assay [5], -1.9%. Besides, the Percent Effect is 15.4% in [6]; -1.78% in the assay listed under Homo sapiens; 6.67% in assay [7]; 18.8% in assay [8]; -11.3% in assay [9].
Turning to `Cc1cc(C)nc(Nc2cc(C3CCCN(C)C3)nc(C)n2)n1` (stereo unspecified), the Percent Effect in [1] is -3.56%; in assay [2] it was 9.46%; in [3], -3.72%; in assay [4], 6.27%; in the assay with Trypanosoma cruzi, 1.19%; in [5], -1.62%. Besides, the Percent Effect is 9.2% in assay [6]; 1.68% in the assay listed under Homo sapiens; 4.3% in assay [7]; 11.7% in assay [8]; -18.4% in [9].
As to `Cc1cc(CN2CCN(CCOc3cccc(C#N)c3)CC2)no1`, the Percent Effect in assay [1] is -2.32%; in assay [2], 15.8%; in assay [3], -0.384%; in assay [4], -11.5%; in the assay with Trypanosoma cruzi, -1.4%; in [5] it was 1.44%. For the same compound, the Percent Effect is 10.6% in assay [6]; 3.18% in the assay filed under Homo sapiens; 5.42% in [7]; 23.5% in [8]; -5.93% in assay [9].
Turning to `O=C(NCc1ccco1)[C@H]1C[C@H]2OCC[C@H]2N(C(=O)c2ccncc2)C1`, the Percent Effect was -2.12% in [1]; -2.67% in assay [2]; 11.1% in [3]; 21.8% in assay [4]; 0.193% in the assay with Trypanosoma cruzi; -50% in assay [5]. Also, the Percent Effect is 7.18% in [6]; -21.2% in the assay filed under Homo sapiens; 3.12% in assay [7]; 2.5% in assay [8]; -1.86% in assay [9].
`CC(C)[C@H](NC(=O)NC1CCS(=O)(=O)C1)C(=O)NCc1ccccc1Cl` (stereo partly specified): the Percent Effect in assay [1] was -0.711%; in [2] it was -6.67%; in assay [3] it was 4.79%; in assay [4], 4.22%; in the assay on Trypanosoma cruzi it was -6.88%; in assay [5], -4.05%. Moreover, the Percent Effect in assay [6] was 3.51%; in the assay filed under Homo sapiens, -4.73%; in assay [7], -5.29%; in assay [8], -2.56%; in [9], 1.25%.
Turning to `c1cncc(-c2nccc(CN3CCCC3)n2)c1`, the Percent Effect in [1] is -0.958%; in assay [2] it was 6.76%; in assay [3] it was 11.4%; in assay [4] it was -5.74%; in the assay on Trypanosoma cruzi, 2.37%; in assay [5], -22%. In addition, the Percent Effect is 19.5% in [6]; -2.71% in the assay filed under Homo sapiens; 9.68% in assay [7]; 14.3% in assay [8]; -16.2% in [9].
On to `CS(=O)(=O)c1ccc(CNC(=O)N2CCC(C(N)=O)C2)cc1` (stereo unspecified), for which the Percent Effect in assay [1] is -5.24%; in [2] it was 25.3%; in assay [3], -8.85%; in [4], 3.98%; in the assay on Trypanosoma cruzi, 8.78%; in [5] it was -3.04%. Besides, the Percent Effect is 14.2% in [6]; 0.909% in the assay listed under Homo sapiens; 8.37% in [7]; 26.6% in [8]; -5.74% in assay [9].
In the case of `c1cc2nccc(CC3CCCN(Cc4ncc[nH]4)CC3)c2cn1` (stereo unspecified), the Percent Effect in [1] was -2.14%; in assay [2], 9.46%; in assay [3], 4.64%; in assay [4] it was 12.8%; in the assay with Trypanosoma cruzi, 5.34%; in assay [5] it was -2.09%. Besides, the Percent Effect in [6] was 9.98%; in the assay filed under Homo sapiens it was 12.3%; in assay [7], 11.8%; in [8] it was 24.7%; in assay [9] it was -17.2%.
On to `CCn1cc(CN2CCC(c3nnc(CN(C)C)n3CC)CC2)cn1`, for which the Percent Effect is 0.381% in [1]; 10.4% in assay [2]; 3.2% in assay [3]; 6.14% in assay [4]; -4.03% in the assay on Trypanosoma cruzi; -1.38% in assay [5]. Moreover, the Percent Effect came to 14% in assay [6]; 4.82% in the assay filed under Homo sapiens; 2.15% in assay [7]; 6.17% in assay [8]; 0.0159% in [9].
As for `CC(=O)Nc1nc(CN2CCCC2Cn2cc(C)cn2)cs1` (stereo unspecified), the Percent Effect in [1] was 0.188%; in assay [2], 13%; in [3] it was 1.99%; in assay [4], -21.8%; in the assay with Trypanosoma cruzi it was 1.08%; in assay [5], -6.53%. In addition, the Percent Effect in [6] was 21.9%; in the assay listed under Homo sapiens it was 4.62%; in [7], 9.52%; in assay [8] it was 25.9%; in assay [9], -28.6%.
